Data on 40 compounds can be found in PubChem BioAssay (Tox21).

Inconclusive results are not listed. A call without a number means that no potency is given here. Active and inactive are the calls of the source. Calls follow the shape of the full dose curve.

Beta-2 adrenergic receptor (Homo sapiens), sequence (P07550 whole entry, looked up): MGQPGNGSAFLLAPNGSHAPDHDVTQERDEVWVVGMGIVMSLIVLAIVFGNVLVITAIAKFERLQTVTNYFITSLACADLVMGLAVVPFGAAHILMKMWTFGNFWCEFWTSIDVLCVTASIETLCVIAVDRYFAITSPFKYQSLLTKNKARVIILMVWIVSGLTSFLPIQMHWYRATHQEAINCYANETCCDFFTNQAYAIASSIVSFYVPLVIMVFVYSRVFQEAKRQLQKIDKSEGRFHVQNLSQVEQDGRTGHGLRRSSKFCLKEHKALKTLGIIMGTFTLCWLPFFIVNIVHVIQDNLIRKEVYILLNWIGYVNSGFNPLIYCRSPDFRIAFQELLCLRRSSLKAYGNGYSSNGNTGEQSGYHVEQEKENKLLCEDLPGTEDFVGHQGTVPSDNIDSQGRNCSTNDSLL

This assay has as its target Beta-2 adrenergic receptor (Homo sapiens) (UniProt P07550). Description: Adrenergic beta2 receptor (ADRB2) small molecule antagonists, cell-based qHTS assay (AID 1963592). Also: nearly all actives have a fitted effect of over 50% in size. As to conditions: CHO-ADRB2 cells, isoproterenol-stimulated cAMP HTRF ratio, 0.5 h; series mostly up to 92.4 µM. The text has this:
U.S. Tox21 Program National Center for Advancing Translational Sciences [NCATS] Division of Preclinical Innovation [DPI] U.S. Environmental Protection Agency [EPA] National Institutes of Environmental Health Sciences [NIEHS] National Toxicology Program [NTP] U.S. Food and Drug Administration [FDA] Tox21 Assay Overview: Beta adrenergic receptors (Beta-ARs) belong to the G-protein coupled receptor (GPCR) superfamily, includes three subtypes - beta1, beta2, and beta3. Beta1-AR is the predominant receptor subtype expressed in the heart, and beta2-AR is expressed in the kidney, lung, blood vessel and in the heart, and beta3 is found in the adipocytes. Beta1 and 2 ARs couple to Gs protein and elevate cyclic adenosine mono phosphate (cAMP), which activates protein kinase A and leads to the downstream signaling responsible for the physiological actions. Beta-AR agonists or antagonists are the most prescribed therapeutic agents for heart failure and asthma, and these were one of the first target receptors for the rational drug design. Tox21 10K compound library was screened using the cAMP-Gs dynamic assay (Cisbio Bioassays, Shelton, CT) to identify agonists/antagonists of the Gs-coupled human adrenergic, beta2 receptor (ADRB2) in the CHO-ADRB2 cell line (Codex BioSolutions, Inc. Gaithersburg, MD), which stably over-expresses ADRB2. The principle of cAMP-Gs dynamic assay is based on HTRF technology, which facilitates the fluorescence resonance energy transfer (FRET) between donor Europium cryptate and acceptor d2-labeled cAMP. The cAMP generated within cells competes with the red acceptor, d2-labled cAMP, for binding to the monoclonal anti-cAMP-cryptate (Europium donor). An increase in intracellular cAMP leads to the disruption of FRET signal, and the signal is inversely proportional to the cAMP concentration. Propranolol HCl (Sigma-Aldrich, St. Louis, MO) was used as a positive control in the screening.
Tox21 Assay Protocol Summary: CHO-ADRB2 cells were dispensed at 1,000/well in 4uL assay medium into white/solid 1536-well plates (Greiner Bio-One North America Inc., Monroe, NC) using a Multidrop Combi dispenser (ThermoFisher Scientific, Waltham, MA). The assay plates were incubated at 37C and 5% CO2 for an overnight (18-20hr). Then positive control and test compounds dissolved in DMSO were transferred to the assay plates at 23nL using a Pintool station (Wako, San Diego, CA). Following the compound and positive control transfer, 1uL agonist-stimulation mix containing 1nM Isoproterenol HCl, 100uM IBMX and 25uM Ro-20-1724 was added to each well of the assay plates using BioRAPTR Flying Reagent Dispenser (FRD, Beckman Coulter, Brea, CA). The assay plates were incubated at room temperature for 0.5hr. Then 2.5ul each d2-labled cAMP and anti-cAMP-cryptate solutions were added separately to each well of the assay plates using an FRD and the assay plates were incubated at room temperature for 1hr. The fluorescence signal was measured at two different wavelengths (665nm and 615nm) using an Envision plate reader (Perkin Elmer, Shelton, CT). Data were expressed as the ratio of 665 nm/615 nm.
With `CCN(CC)CCNc1ccc(CNC=O)c2sc3ccc(OC)cc3c(=O)c12`, the Potency entry is “inactive”.
For the compound `C/C(=C\C(C)CC(C)CC(C)C)C1CC(=O)OC1=O` (stereo not given), the Potency result is “inactive”.
Still for that read-out and setting: for `COS(=O)(=O)C(F)(F)F` the value was “inactive”; for `NS(=O)(=O)Cc1noc2ccccc12`, “inactive”; for `CCOC(=O)OC(C)OC1=C(C(=O)Nc2ccccn2)N(C)S(=O)(=O)c2ccccc21` (stereo not given), “inactive”.
Still for that read-out and setting: the result for `CN1CCC[C@@H]1Cc1c[nH]c2ccc(CCS(=O)(=O)c3ccccc3)cc12` reads “inactive”.
Same read-out and setting: the result for `O=C(Nc1ccccc1)c1ccccc1O` reads “inactive”.
With `C=CCCCC`, the Potency entry is “inactive”.
The same measure, in the same setting: for `O=C(Nc1ccc(Cl)c(Cl)c1)C1CC1` the value was “inactive”; for `O=C(O)c1cc(C(=O)O)c(C(=O)O)cc1C(=O)O`, “inactive”.
On the same count and under the same terms, the result for `CCCC1CCCC(=O)O1` (stereo not given) reads “inactive”.
Regarding `CC(C)SCc1ccco1`, the Potency entry is “inactive”.
The same measure, in the same setting: the result for `CCCCCC[C@@H](CCC)C(=O)O` reads “inactive”; that for `CC1(C)Cc2cccc(N)c2O1`, “inactive”; that for `Oc1ccc2c(c1)OCO2`, “inactive”.
Same read-out and setting: the result for `CCCCCCCCCC[N+](C)(C)[O-]` reads “inactive”; that for `CCCCCCn1c(=O)c2c(ncn2C)n(C)c1=O`, “inactive”; that for `CC(C)=CCC/C(C)=C/COC=O`, “inactive”.
On the same count and under the same terms, the result for `C/C=C/C=C/COC(=O)C(C)C` reads “inactive”.
As for `CCCCCCCCCCCCCCN(C)C`, the activity change, negative = inhibition is -1.54% [at 19 µM] (inactive).
Regarding `CC(C)(O)CCc1ccccc1`, the Potency result is “inactive”.
Same read-out and setting: the result for `CCCNC(C)C(=O)Nc1ccccc1C` (stereo not given) reads “inactive”; that for `CCCCCCCCC(C)=O`, “inactive”; that for `O=C1c2ccccc2C(=O)C1c1ccccc1`, “inactive”.
`CC(=O)[C@@]1(O)CC[C@H]2[C@@H]3C[C@H](C)C4=CC(=O)CC[C@]4(C)[C@H]3CC[C@@]21C`: the Potency entry is “inactive”.
For the compound `CC(c1cc(C(C)(C)C)cc(C(C)(C)C)c1O)c1cc(C(C)(C)C)cc(C(C)(C)C)c1O`, the Potency entry is “inactive”.
The same measure, in the same setting: the result for `CCNC(=O)C1CC(C)CCC1C(C)C` (stereo not given) reads “inactive”; that for `C[C@@H]1C[C@H]2[C@@H]3CCC4=CC(=O)C=C[C@]4(C)[C@@]3(F)[C@@H](O)C[C@]2(C)[C@@]1(O)C(=O)COP(=O)(O)O`, “inactive”.
On to `CCN(CC)c1ccc(C=O)cc1`, for which the Potency entry is “inactive”.
As to `Cc1cc(OI)c(C(C)C)cc1-c1cc(C(C)C)c(OI)cc1C`, the Potency result is “inactive”.
Still for that read-out and setting: the result for `CCNS(=O)(=O)c1ccc(C)cc1` reads “inactive”.
Still for that read-out and setting: the result for `Cc1cccc(N(C)C(=S)Oc2ccc3c(c2)CCC3)c1` reads “inactive”; that for `CC(C)(Sc1cc(C(C)(C)C)c(O)c(C(C)(C)C)c1)Sc1cc(C(C)(C)C)c(O)c(C(C)(C)C)c1`, “inactive”.
Same read-out and setting: for `N#Cc1cscn1` the value was “inactive”.
Turning to `NCCCC[C@H](N[C@@H](CCc1ccccc1)C(=O)O)C(=O)N1CCC[C@H]1C(=O)O`, the Potency result is “inactive”.
Regarding `CC(CN(C)C)C(C)(O)Cc1ccc(Cl)cc1` (stereo not given), the Potency entry is “inactive”.
On the same count and under the same terms, the result for `C=CCSCC1Nc2cc(Cl)c(S(N)(=O)=O)cc2S(=O)(=O)N1` (stereo not given) reads “inactive”.
On to `O=Cc1ccc(F)c(Br)c1`, for which the Potency entry was “inactive”.
As to `Cc1c(C)c2c(c(C)c1OC(=O)CCC(=O)OCCO)CC[C@@](C)(CCC[C@H](C)CCC[C@H](C)CCCC(C)C)O2`, the Potency entry is “inactive”.
Same read-out and setting: the result for `C[N+]1(CC2COC(c3ccccc3)(C3CCCCC3)O2)CCCCC1` (stereo not given) reads “inactive”.
